Source: PubChem (several laboratories)
PLAP activator: PLAP enzyme activators, biochemical, luminescence, HTS. activation fold at 20 µM. Alkaline phosphatase, placental type (Homo sapiens), P05187. hit rate 1.2% among 96,000. purified PLAP enzyme, luminescent substrate read-out; active compounds read high; in the data active = activation fold above about 2
M1 antag: antagonists of rat M1 muscarinic receptor. CHO-M1 cells, Fluo-4 calcium, ACh EC80 antagonist mode; active compounds read low. Muscarinic acetylcholine receptor M1 (Rattus norvegicus), P08482. hit rate 3.4% among 64,000. B-score at 10 µM. AID 628, 2007;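 active = calcium fluorescence response, raw or row-and-column corrected B-score, differing from the plate sample mean either way at a set confidence level, mostly lower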
M1 ag: M1 muscarinic receptor agonists, primary screen, CHO-M1 cells, Fluo-4 calcium, agonist mode; Muscarinic acetylcholine receptor M1; Fluo-4 calcium fluorescence; active compounds read high; B-score at 10 µM; hit rate 3% among 64,000; AID 626, 2007;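 active = fluorescence rise, raw or as B-score row- and column-corrected plate score, outside the 99.7% band of its plate's samples, either direction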
Cav3 T inh: Cav3.2 calcium influx blockers – cell-based, Fluo-4 calcium fluorescence, FDSS, MLSMR library, primary screen; Voltage-dependent T-type calcium channel subunit alpha-1H (Homo sapiens), O95180; Cav3.2-expressing cells; active compounds read low; B-score at 10 µM; hit rate 4% among 100,000; AID 449739, 2010;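 active = single-dose well whose peak fluorescence ratio is a statistical outlier from its plate by either plate-standardised score or position-corrected B-score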
M1 antag conf: rat M1 muscarinic receptor antagonists, confirmation, CHO cells, Fluo-4 calcium, duplicate; shares compounds with M1 antag; ACh EC80 antagonism; active compounds read low; calcium response (max-min fluorescence) at 10 µM; hit rate 43% among 1,700; AID 677, 2007;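 active = calcium response below the same-plate mean of wells given acetylcholine alone at its 80%-effect dose, minus 3 SD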
mGluR4 antag: human mGluR4 response to M1 antagonist hits, M1 allosteric modulator project, cell-based, antagonist mode, secondary assay 1 | shares compounds with M1 antag | CHO-mGluR4 calcium flux, Fluo-4 fluorescence, glutamate EC80; active compounds read low | fluorescence response (max-min) at 10 µM | hit rate 0.9% among 1,700;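 active = fluorescence response below the plate's average for near-maximal glutamate wells, less 3 SD of those wells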;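 note: raw unnormalized fluorescence span taken in the window right after glutamate addition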
Of the large screens only hits and unclear results are named; the others gave an inactive call (follow-up assays come after a bar, where shown). In the library only some 7.6% were active in any assay of this set; here they are far more common.

COc1ccccc1-n1c(C)nnc1SCC(=O)Nc1cccc(C(C)=O)c1	M1 antag -2.68 | M1 antag conf inactive | mGluR4 antag inactive
c1cnc(N2CC[N+]3(CCCC3)CC2)nc1	M1 antag -5 | M1 antag conf 163 | mGluR4 antag inactive
CCN1CCN(Cc2nc3c(c(=O)n(C)c(=O)n3C)n2Cc2cccc3ccccc23)CC1	M1 antag -2.8 | M1 antag conf inactive | mGluR4 antag inactive
Cc1cc(OCC(=O)Nc2ccc(S(=O)(=O)N3CCN(C)CC3)cc2)cc(C)c1Cl	M1 antag -1.74 | M1 antag conf 377 | mGluR4 antag inactive
CCN(CC)S(=O)(=O)c1ccc(NS(=O)(=O)c2cccc(C)c2)cc1	M1 antag -2.61, Cav3 T inh -4.6 | M1 antag conf inactive | mGluR4 antag inactive
Cc1cccc(-n2cnc(C(=O)NC3CCCCCC3)c2)n1	none (no result: M1 antag, M1 ag)
O=C(Nc1nc2ccccc2n1CCN1CCCCC1)c1ccco1	none
COc1ccc2oc(=O)c(C(=O)N3CCN(C45CC6CC(CC(C6)C4)C5)CC3)cc2c1	M1 antag -3 (no result: PLAP activator, Cav3 T inh) | M1 antag conf inactive | mGluR4 antag inactive
COCc1[nH]nc2c1C(c1c(F)cccc1Cl)C(C#N)=C(N)O2 (stereo not drawn)	none
CCOC(=O)N1CC=C2C(C#N)=C(N)C(C#N)(C#N)[C@H](c3ccccc3OCC)[C@H]2C1	none
O=C1CC(c2ccccc2)=Nc2ccccc2N1	none (no result: M1 antag, M1 ag)
CSc1nc(N(CCO)CCO)c2sc3nc(-c4ccco4)c4c(c3c2n1)CCC4	M1 antag -3.94 (no result: Cav3 T inh) | M1 antag conf inactive | mGluR4 antag inactive
